For 40 compounds, Potency results are on record in PubChem BioAssay (Tox21).

Each structure is given as a SMILES string. Inconclusive results are not listed. A call without a number means that no potency is given here. Activity calls are given as the source filed them. Calls follow the shape of the full dose curve.
Potency is read from the fitted curve at half-maximal effect.

Sequence of Acetylcholinesterase (Homo sapiens) (P22303 whole entry, looked up): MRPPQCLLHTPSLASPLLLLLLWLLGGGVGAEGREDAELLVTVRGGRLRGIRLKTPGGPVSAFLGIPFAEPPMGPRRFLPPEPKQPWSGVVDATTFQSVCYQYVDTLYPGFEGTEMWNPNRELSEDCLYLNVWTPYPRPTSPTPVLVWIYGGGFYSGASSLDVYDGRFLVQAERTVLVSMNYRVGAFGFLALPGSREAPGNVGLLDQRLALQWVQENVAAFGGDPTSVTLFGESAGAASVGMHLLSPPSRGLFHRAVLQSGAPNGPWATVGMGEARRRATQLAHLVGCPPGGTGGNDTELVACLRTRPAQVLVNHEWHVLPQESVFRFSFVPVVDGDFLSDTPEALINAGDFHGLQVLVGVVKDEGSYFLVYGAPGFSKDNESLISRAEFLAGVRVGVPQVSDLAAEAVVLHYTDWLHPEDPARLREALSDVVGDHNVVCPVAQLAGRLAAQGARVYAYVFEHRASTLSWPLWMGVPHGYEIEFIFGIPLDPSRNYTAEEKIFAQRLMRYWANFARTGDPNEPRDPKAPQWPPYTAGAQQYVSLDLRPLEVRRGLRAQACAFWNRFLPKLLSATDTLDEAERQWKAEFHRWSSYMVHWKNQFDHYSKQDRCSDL

In the first experiment the target is Acetylcholinesterase (Homo sapiens) (UniProt P22303). Briefly: Acetylcholinesterase (AChE) small molecule antagonists: colormetric cell-based qHTS assay (AID 1347395). Also: nearly all actives have a fitted effect of over 30% in size. The note with it: SH-SY5Y cells AChE activity, colorimetric (Ellman); series mostly up to 115 µM. An outline of the steps:
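SH-SY5Y cells, plated overnight at 37 C, were exposed to compounds for 30 min at 37 C and 5% CO2. Acetylthiocholine plus DTNB was then added, and thiocholine from endogenous AChE was quantified colorimetrically after 90 min at 37 C.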
Background: In qHTS, concentration-response curves come from the screen itself.
For the compound `CC(C)(C)c1cc(Cc2cc(C(C)(C)C)c(O)c(C(C)(C)C)c2)cc(C(C)(C)C)c1O`, the Potency result is “inactive”.

As for `CN(C)C(=O)Nc1ccc(Cl)c(Cl)c1`, the Potency entry is “inactive”.

On to `O=[N+]([O-])c1ccc2c(c1)Cc1ccccc1-2`, for which the Potency result is “inactive”.

Turning to `COC(=O)C1=C(C)NC(C)=C(C(=O)OCC(C)C)C1c1ccccc1[N+](=O)[O-]` (stereo not given), the Potency result is “inactive”.

Turning to `C[C@H](CCC(=O)O)[C@H]1CC[C@H]2[C@@H]3CC[C@@H]4C[C@H](O)CC[C@]4(C)[C@H]3C[C@H](O)[C@]12C`, the Potency result is “inactive”.

For the compound `Cc1c(C(=O)O)c(O)cc2c1C(=O)c1c(O)c([C@@H]3O[C@H](CO)[C@@H](O)[C@H](O)[C@H]3O)c(O)c(O)c1C2=O`, the Potency entry was “inactive”.

Turning to `CC(C)CC(=O)O`, the Potency result was “inactive”.

On to `CCCCCCc1ccc(-c2ccc(C#N)cc2)cc1`, for which the Potency result was “inactive”.

For `O=C(Nc1ccc([N+](=O)[O-])cc1Cl)c1cc(Cl)ccc1O`, the Potency entry was “inactive”.

In the case of `C/C=C(\C)C(=O)OCCc1ccccc1`, the Potency entry is “inactive”.

Take `O=C1c2ccccc2C(=O)c2c1ccc(O)c2O`: the Potency entry is “inactive”.

With `CCOC(=O)[C@H](O)[C@@H](O)C(=O)OCC`, the Potency result is “inactive”.

For `O=C1c2c(O)ccc(Nc3ccc(CCO)cc3)c2C(=O)c2c([N+](=O)[O-])ccc(O)c21`, the Potency is 8.94 µM (active).

Turning to `NNC(=O)c1cccc(C(=O)NN)c1`, the Potency result is “inactive”.

`O=C(c1ccccc1)c1ccc2n1CCC2C(=O)O` (stereo not given): the Potency entry was “inactive”.

Turning to `CCC(C(=O)NC(N)=O)c1ccccc1` (stereo not given), the Potency result was “inactive”.

In the case of `CN(Cc1cnc2nc(N)nc(N)c2n1)c1ccc(C(=O)N[C@@H](CCC(=O)O)C(=O)O)cc1`, the Potency result is “inactive”.

In the case of `O=C(O)C(Cc1cc(I)c(O)c(I)c1)c1ccccc1` (stereo not given), the Potency result is “inactive”.

`NCCO`: the Potency entry is “inactive”.

On to `Oc1ccc2c(c1)-c1ccccc1C2`, for which the Potency result is “inactive”.

As to `CNC(=O)c1c(I)c(NC(=O)CCCCC(=O)Nc2c(I)c(C(=O)O)c(I)c(C(=O)NC)c2I)c(I)c(C(=O)O)c1I`, the Potency result was “inactive”.

Consider `CNCC[C@@H](Oc1ccccc1C)c1ccccc1`, for which the Potency entry was “inactive”.

`CCOC(=O)[C@H](CCc1ccccc1)N[C@@H](C)C(=O)N1C(=O)N(C)C[C@H]1C(=O)O`: the Potency entry is “inactive”.

As for `CCN(CCC#N)c1ccc(N=Nc2ccc([N+](=O)[O-])cc2)cc1`, the Potency entry was “inactive”.

As to `CCN(CCCc1ccccc1)CCCc1ccccc1`, the Potency entry was “inactive”.

For the compound `OC1CCCCC1`, the Potency entry is “inactive”.

For the compound `CC(C)(C)C(=O)C1C(=O)c2ccccc2C1=O`, the Potency entry is “inactive”.

On to `ClC/C=C\CCl`, for which the Potency result is “inactive”.

`COC1=CC(=O)C[C@@H](C)[C@]12Oc1c(Cl)c(OC)cc(OC)c1C2=O`: the Potency result is “inactive”.

For `CCN(CC)CCOC(=O)C1(C2CCCCC2)CCCCC1`, the Potency result is “inactive”.

As for `Cc1ccc(C(C)C)c(O)c1`, the Potency entry was “inactive”.

For `Cc1ccc2c(c1)C(=O)OC2=O`, the Potency entry was “inactive”.

Regarding `CC(C)=CCC/C(C)=C/C(=O)O`, the Potency result is “inactive”.

In the case of `CCCCCCCCCCCCCCCO`, the Potency entry was “inactive”.

For the compound `c1ccc2c(c1)ccc1cc3c(ccc4ccccc43)cc12`, the Potency entry is “inactive”.

`COc1cc(C(=O)NCCCCCC(=O)O)cc(OC)c1OC`: the Potency entry was “inactive”.

For `CCN1C=CN(C)C1C` (stereo not given), the Potency entry was “inactive”.

Consider `C=C(CC)C(=O)c1ccc(OCC(=O)O)c(Cl)c1Cl`, for which the Potency entry is “inactive”.

For the compound `C[C@@H]1O[C@@H](O[C@@H]2[C@@H](O)[C@H](OCCc3ccc(O)c(O)c3)O[C@H](CO[C@@H]3O[C@H](CO)[C@@H](O)[C@H](O)[C@H]3O)[C@H]2OC(=O)/C=C/c2ccc(O)c(O)c2)[C@H](O)[C@H](O)[C@H]1O`, the Potency entry was “inactive”.

For `CC(N)CN` (stereo not given), the Potency result was “inactive”.

The target is the same in a further experiment. Briefly: Acetylcholinesterase (AChE) small molecule antagonists: enzyme-based qHTS assay (AID 1347397). Also: nearly all actives have a fitted effect of over 55% in size. The note with it: Potency: AChE enzyme activity inhibition; outcome: AChE enzyme activity inhibition; series mostly up to 115 µM. An outline of the steps:
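Colorimetric DTNB read-out of thiocholine released from acetylthiocholine by recombinant human AChE (50 mU/mL as dispensed). Compounds were preincubated 30 min at RT before substrate/DTNB addition, with a 10 min RT reaction.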
Take `CC(C)(C)c1cc(Cc2cc(C(C)(C)C)c(O)c(C(C)(C)C)c2)cc(C(C)(C)C)c1O`: the Potency entry is “inactive”.

With `CN(C)C(=O)Nc1ccc(Cl)c(Cl)c1`, the Potency result was “inactive”.

`O=[N+]([O-])c1ccc2c(c1)Cc1ccccc1-2`: the Potency result is “inactive”.

Take `COC(=O)C1=C(C)NC(C)=C(C(=O)OCC(C)C)C1c1ccccc1[N+](=O)[O-]` (stereo not given): the Potency result was “inactive”.

In the case of `C[C@H](CCC(=O)O)[C@H]1CC[C@H]2[C@@H]3CC[C@@H]4C[C@H](O)CC[C@]4(C)[C@H]3C[C@H](O)[C@]12C`, the Potency entry is “inactive”.

In the case of `Cc1c(C(=O)O)c(O)cc2c1C(=O)c1c(O)c([C@@H]3O[C@H](CO)[C@@H](O)[C@H](O)[C@H]3O)c(O)c(O)c1C2=O`, the Potency entry is “inactive”.

As for `CC(C)CC(=O)O`, the Potency entry was “inactive”.

Regarding `CCCCCCc1ccc(-c2ccc(C#N)cc2)cc1`, the Potency result was “inactive”.

Regarding `O=C(Nc1ccc([N+](=O)[O-])cc1Cl)c1cc(Cl)ccc1O`, the Potency result was “inactive”.

Consider `C/C=C(\C)C(=O)OCCc1ccccc1`, for which the Potency result was “inactive”.

Regarding `O=C1c2ccccc2C(=O)c2c1ccc(O)c2O`, the Potency result is “inactive”.

For `CCOC(=O)[C@H](O)[C@@H](O)C(=O)OCC`, the Potency entry is “inactive”.

Regarding `O=C1c2c(O)ccc(Nc3ccc(CCO)cc3)c2C(=O)c2c([N+](=O)[O-])ccc(O)c21`, the Potency was 20 µM (active).

In the case of `NNC(=O)c1cccc(C(=O)NN)c1`, the Potency result was “inactive”.

With `O=C(c1ccccc1)c1ccc2n1CCC2C(=O)O` (stereo not given), the Potency entry was “inactive”.

Take `CCC(C(=O)NC(N)=O)c1ccccc1` (stereo not given): the Potency result was “inactive”.

For `CN(Cc1cnc2nc(N)nc(N)c2n1)c1ccc(C(=O)N[C@@H](CCC(=O)O)C(=O)O)cc1`, the Potency result is “inactive”.

As to `O=C(O)C(Cc1cc(I)c(O)c(I)c1)c1ccccc1` (stereo not given), the Potency result is “inactive”.

Take `NCCO`: the Potency entry is “inactive”.

On to `Oc1ccc2c(c1)-c1ccccc1C2`, for which the Potency entry was “inactive”.

On to `CNC(=O)c1c(I)c(NC(=O)CCCCC(=O)Nc2c(I)c(C(=O)O)c(I)c(C(=O)NC)c2I)c(I)c(C(=O)O)c1I`, for which the Potency entry is “inactive”.

As for `CNCC[C@@H](Oc1ccccc1C)c1ccccc1`, the Potency entry was “inactive”.

With `CCOC(=O)[C@H](CCc1ccccc1)N[C@@H](C)C(=O)N1C(=O)N(C)C[C@H]1C(=O)O`, the Potency entry is “inactive”.

In the case of `CCN(CCC#N)c1ccc(N=Nc2ccc([N+](=O)[O-])cc2)cc1`, the Potency entry is “inactive”.

As for `CCN(CCCc1ccccc1)CCCc1ccccc1`, the Potency entry is “inactive”.

In the case of `OC1CCCCC1`, the Potency entry is “inactive”.

For `CC(C)(C)C(=O)C1C(=O)c2ccccc2C1=O`, the Potency entry is “inactive”.

As for `ClC/C=C\CCl`, the Potency entry was “inactive”.

As for `COC1=CC(=O)C[C@@H](C)[C@]12Oc1c(Cl)c(OC)cc(OC)c1C2=O`, the Potency entry was “inactive”.

Regarding `CCN(CC)CCOC(=O)C1(C2CCCCC2)CCCCC1`, the Potency result was “inactive”.

Turning to `Cc1ccc(C(C)C)c(O)c1`, the Potency entry is “inactive”.

Take `Cc1ccc2c(c1)C(=O)OC2=O`: the Potency entry is “inactive”.

In the case of `CC(C)=CCC/C(C)=C/C(=O)O`, the Potency result was “inactive”.

As for `CCCCCCCCCCCCCCCO`, the Potency entry was “inactive”.

On to `c1ccc2c(c1)ccc1cc3c(ccc4ccccc43)cc12`, for which the Potency result was “inactive”.

For `COc1cc(C(=O)NCCCCCC(=O)O)cc(OC)c1OC`, the Potency result is “inactive”.

For `CCN1C=CN(C)C1C` (stereo not given), the Potency result is “inactive”.

As for `C=C(CC)C(=O)c1ccc(OCC(=O)O)c(Cl)c1Cl`, the Potency entry was “inactive”.

On to `C[C@@H]1O[C@@H](O[C@@H]2[C@@H](O)[C@H](OCCc3ccc(O)c(O)c3)O[C@H](CO[C@@H]3O[C@H](CO)[C@@H](O)[C@H](O)[C@H]3O)[C@H]2OC(=O)/C=C/c2ccc(O)c(O)c2)[C@H](O)[C@H](O)[C@H]1O`, for which the Potency entry is “inactive”.

For `CC(N)CN` (stereo not given), the Potency result is “inactive”.
